One may read the inhibition as the drop in the measured response relative to a control, in per cent.

Results on 14 molecules are retold here after ChEMBL document CHEMBL3433997, “St. Jude Leishmania screening dataset” (2016).

For the experiment, the target named is Solute carrier family 2, facilitated glucose transporter member 1 (Homo sapiens) (UniProt P11166). The experiment can be described thus: ST_JUDE_LEISH: Cytotoxicity at 2uM final concentration against transgenic Leishmania Mexicana promastigotes LmGLUT1 that are glucose transport deficient and complemented with the human glucose transporter GLUT1. Activity is measured by DNA content using SYBR green in vitro. The class given is functional.
Sequence of Solute carrier family 2, facilitated glucose transporter member 1 (Homo sapiens) (P11166 whole entry): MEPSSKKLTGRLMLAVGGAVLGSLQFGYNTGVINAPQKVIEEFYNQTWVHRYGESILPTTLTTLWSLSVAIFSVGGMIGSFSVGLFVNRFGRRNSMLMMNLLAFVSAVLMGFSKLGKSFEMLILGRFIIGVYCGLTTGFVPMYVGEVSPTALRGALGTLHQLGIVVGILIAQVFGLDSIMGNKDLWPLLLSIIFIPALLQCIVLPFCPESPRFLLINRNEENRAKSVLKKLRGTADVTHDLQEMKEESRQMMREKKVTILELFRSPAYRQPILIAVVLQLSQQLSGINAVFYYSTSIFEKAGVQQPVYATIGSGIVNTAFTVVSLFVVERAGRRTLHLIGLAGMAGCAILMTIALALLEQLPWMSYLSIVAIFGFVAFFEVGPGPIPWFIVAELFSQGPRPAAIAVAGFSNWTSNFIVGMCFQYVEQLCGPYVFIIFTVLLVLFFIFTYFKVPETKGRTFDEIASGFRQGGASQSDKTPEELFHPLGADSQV
Molecule `CC[C@H](C)CNC(=O)c1cncc(-c2cccc(CNCCCc3ccccc3)c2)c1` had an inhibition of 4.76%.
With `COc1ccc2nccc([C@@H](O)CN3CCC(NC(=O)/C=C/c4c[nH]c5c(C)cccc45)CC3)c2c1`, the inhibition is 1.59%.
Take `CCOc1cc(OCC)c2ccccc2c1CNCCCCCCNCc1c(OCC)cc(OCC)c2ccccc12`: the inhibition was found to be 83.2%.
Then `NCc1ccc(CNCc2ccc(-c3ccc(-c4nc5cc(F)ccc5[nH]4)cc3)cc2)cc1`, with 10.3%; and `CC(C)C[C@@H]1C(=O)N[C@H](C2Cc3ccccc3C2)C(=O)N1[C@@H](C(=O)O)c1ccc(F)cc1F`, with 1.91%.
Then `COc1ccc(-n2nc(C)cc2C(=O)NCc2ccc(-c3c(C)noc3C)cc2)cc1`, with 2.56%; and `COc1ccc2c(c1)ncn2-c1cc(OCc2ccncc2Br)c(C(N)=O)s1`, with 1.09%; and `CN(C)c1ccc(NC(=O)Nc2ccnc3ccc(Br)cc23)cc1`, with 2.25%.
In turn, `Cc1nnc2sc(-c3cccc(NC(=O)c4ccc(N5CCCCC5)c([N+](=O)[O-])c4)c3)nn12` came in with an inhibition of 0.34%.
As for `O=C1COC(c2ccccc2)(c2ccccc2)CN1CC1CCN(Cc2ccc(O)cc2Cl)C1` (centres undefined), the inhibition was 3.1%.
Turning to `CC(=O)Nc1ccc2[nH]cc(C3CCN(CC4CCN(C(=O)/C=C/c5ccc(Cl)c(Cl)c5)CC4)CC3)c2n1`, the inhibition turned out to be 3.09%.
`Cc1nc2ccc(NC(=O)c3cc(S(=O)(=O)N(C)C)ccc3Cl)cc2s1` had an inhibition of 10.4%.
Then `CC(C)(CNCCOc1ccc(Cl)cc1)c1nc(-c2ccnc(N)n2)c(-c2ccc(Cl)c(O)c2)[nH]1`, with 2%; and `COc1ccc(NC(=O)Nc2nc3ccccc3s2)cc1N1CCN(C)CC1`, with 7.14%.
